Bim-Mcl-1: inhibitors of Bim peptide binding to Mcl-1, primary screen, biochemical, bead-based flow cytometry, multiplex; inhibition, % at 10 µM; Induced myeloid leukemia cell differentiation protein Mcl-1 (Homo sapiens), Q07820; 190,000 tested, 0.1% active; Bim peptide-Mcl-1 binding; AID 1009, 2008; in the data active = inhibition above about 40%
Target sequence (Q07820 whole entry, looked up): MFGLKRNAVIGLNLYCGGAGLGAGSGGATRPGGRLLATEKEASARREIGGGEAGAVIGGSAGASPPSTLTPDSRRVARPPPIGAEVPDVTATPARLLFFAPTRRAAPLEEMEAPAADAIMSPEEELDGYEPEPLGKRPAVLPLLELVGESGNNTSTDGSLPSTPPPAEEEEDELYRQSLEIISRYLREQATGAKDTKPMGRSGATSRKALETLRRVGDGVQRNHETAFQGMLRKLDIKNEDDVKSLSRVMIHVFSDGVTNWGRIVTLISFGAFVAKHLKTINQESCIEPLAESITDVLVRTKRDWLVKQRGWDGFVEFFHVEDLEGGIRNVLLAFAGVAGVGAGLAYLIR
GLD-1 TGE inh: GLD-1/TGE RNA complex disruptors, primary screen, biochemical, fluorescence polarization | Female germline-specific tumor suppressor gld-1 (Caenorhabditis elegans), Q17339 | purified GLD-1 + fluorescein TGE RNA | inhibition, % at 5.96 µM | 320,000 tested, 0.44% active;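 active = percent inhibition above a per-plate cutoff, the plate mean of test compounds plus 3 SD, cut at about 30% in these data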
Mcl1-Bid inh: Mcl-1/Bid binding inhibitors, primary screen, biochemical, TR-FRET, 1536-well; Induced myeloid leukemia cell differentiation protein Mcl-1 (Homo sapiens), Q07820; TR-FRET Mcl-1/Bid-Dy647 peptide binding; inhibition, % at 21.7 µM; 220,000 tested, 0.97% active; AID 1021, 2008;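 active = compounds that cut the binding signal by more than half at the single screening dose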;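 note: His-tagged Mcl-1 with europium anti-His antibody binding Bid BH3 peptide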
Mcl1 Noxa PPI: Mcl-1/Noxa binding inhibitors, primary screen, biochemical, TR-FRET, 1536-well; Induced myeloid leukemia cell differentiation protein Mcl-1 (Homo sapiens), Q07820; TR-FRET Mcl-1/Noxa peptide binding, 2 h; inhibition, % at 21.7 µM; 220,000 tested, 1.5% active; AID 1022, 2008;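 active = compounds that cut the protein-peptide binding signal by more than 50% relative to plate controls in a single-dose test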;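 note: His-tagged Mcl-1 with rhodamine Noxa BH3 peptide and terbium anti-His antibody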
MCL1-BIM inh: inhibitors of MCL1 binding to BIM-BH3, primary screen, biochemical, fluorescence polarization. Induced myeloid leukemia cell differentiation protein Mcl-1 (Homo sapiens), Q07820. GST-MCL1 / FITC-Bim-BH3 fluorescence polarization. 320,000 tested, 0.68% active. inhibition, % at 10.9 µM;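 active = inhibition above the mean inhibition of all tested compounds plus 3 SD, set per campaign, cut at about 40% in these data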;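 note: higher means more loss of mP so more displacement of Bim peptide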
Bcl-xL primary: inhibitors of human Bcl-xL, primary screen, biochemical, fluorescence polarization, HTS. inhibition, % at 10.9 µM. GST-Bcl-xL / FITC-Bim BH3 peptide fluorescence polarization. 320,000 tested, 0.7% active. Bcl-2-like protein 1 (Homo sapiens), Q07817;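 active = inhibition above the mean of all tested compounds plus 3 SD, cutoff set per campaign, cut at about 30% in these data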;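 note: inhibitors lower millipolarization by displacing the labeled peptide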
Target sequence (Q07817 whole entry, looked up): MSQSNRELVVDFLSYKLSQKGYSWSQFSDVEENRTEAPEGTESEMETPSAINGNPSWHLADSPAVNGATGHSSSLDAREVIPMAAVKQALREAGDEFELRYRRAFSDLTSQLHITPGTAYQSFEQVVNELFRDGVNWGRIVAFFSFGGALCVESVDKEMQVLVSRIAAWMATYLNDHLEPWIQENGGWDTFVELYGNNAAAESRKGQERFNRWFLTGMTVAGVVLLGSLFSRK
Hits are given with their value; – = inactive; · = no result shown. The list is not random: actives were taken first. Their share in the collection is about 2.3%.

SMILES	Bim-Mcl-1	GLD-1 TGE inh	Mcl1-Bid inh	Mcl1 Noxa PPI	MCL1-BIM inh	Bcl-xL primary
CC(C)(C)N1C(=O)Cc2c1nc(N)c1c(N)nc(N3CCCCC3CO)c(C#N)c21 (stereo not drawn)	–	–	–	–	56	–
COc1ccc(CCNC(=O)CCCCCN2C(=O)c3ccccc3C2=O)cc1OC	–	–	–	–	–	–
Cc1cccc(Nc2nc(-c3ccc(O)cc3O)cs2)n1	·	–	·	·	–	–
Cc1ccc(-c2nc(NCc3ccco3)c3ccccc3n2)cc1	–	–	–	–	–	–
Nc1c(C(=O)NCc2ccco2)sc2nc3c(cc12)C(=O)CCC3	–	–	–	87.8	–	–
CN(C)c1cccc(C(=O)Nc2nnc(Cc3ccccc3)s2)c1	·	–	·	·	–	–
Nc1ccc(Sc2cc(Cl)nc(N)n2)cc1	–	–	–	–	–	–
Oc1ccc(-c2csc(Nc3ncccn3)n2)c(O)c1	–	–	–	72	–	–
O=C1NN(c2ccc(Cl)cc2)C(=O)/C1=C\c1ccc(-c2cccc(C(=O)O)c2)o1	–	·	–	81	·	·
O=S(=O)(c1ccc(C2CCCCC2)cc1)N1CCOCC1	–	–	–	–	–	–
O=C(Cc1ccccc1)NCCc1ccc(Cl)cc1Cl	–	–	–	–	–	–
CC1CC(C)CN(CCCNC(=O)C2CCCN(c3ncnc4c3nc3n4CCCCC3)C2)C1 (stereo not drawn)	·	41.2	·	·	–	–
COc1cc(C=O)cc(OC)c1OS(=O)(=O)c1ccc(NC(C)=O)cc1	–	–	–	52	–	–
COc1ccc(NC(=O)COc2ncnc3ccccc23)cc1S(=O)(=O)N1CCOCC1	41.0	–	–	–	–	–
CC(C)OC(=O)c1c2nc3ccccc3nc2n2c1[nH]c(=O)c1ccccc12	–	48	–	–	–	–
C/C=C/c1ccc(OCC(=O)O)c(OC)c1	·	–	–	–	–	–
O=C(N/C(=C\c1ccc(-c2ccccc2)o1)C(=O)N1CCOCC1)c1ccccc1	–	·	–	–	·	·
O=C(Nc1ccc2c(c1)OCO2)c1cc2ncc(Br)cn2n1	–	·	–	57.5	·	·
CCOc1cc(CNc2ccc3[nH]c(=O)[nH]c3c2)ccc1OCC(=O)NC(C)(C)C	–	–	–	–	–	–
CCCCn1c(N)c(N(Cc2ccccc2OC)C(=O)c2ccc([N+](=O)[O-])s2)c(=O)[nH]c1=O	·	–	·	·	–	–
O=C1c2c(O)cc(O)cc2O[C@@]12c1c(cc(O)c3c1O[C@H](c1ccc(O)cc1)[C@@H](O)C3)O[C@@H]2c1ccc(O)cc1	–	–	–	66.4	–	–
COC(=O)c1ccc(COc2cccc3c2CCN(Cc2ccccc2)C3=O)o1	–	–	–	–	–	–
Cc1ccc(NC2=C(Cl)C(=O)OC2OC(=O)c2ccco2)c(C)c1 (stereo not drawn)	–	–	–	–	–	–
CCOC(=O)C1CCN(C(=O)COC(=O)Cc2ccc(Cl)cc2)CC1	·	–	·	·	–	–
CCCn1nc([N+](=O)[O-])c(C(C#N)c2nc3ccccc3o2)c(Cl)c1=O (stereo not drawn)	–	–	–	60	–	–
SMILES	Bim-Mcl-1	GLD-1 TGE inh	Mcl1-Bid inh	Mcl1 Noxa PPI	MCL1-BIM inh	Bcl-xL primary
Cc1cccc(C)c1NC(=O)N1C2CCC1CC(O)(c1cccnc1)C2 (stereo not drawn)	–	–	–	53.0	–	–
CCOc1cc(N2CCOCC2)c(OCC)cc1NC(=O)CCS(=O)(=O)c1ccc(Cl)cc1	–	–	101	–	–	–
CCCNC(=O)c1c(N)n(-c2cccc(OC)c2)c2nc3ccccc3nc12	–	–	–	–	–	–
CC(C)NC(=O)c1ccc(CNC(=O)OCC(F)(F)F)cc1	–	–	–	–	–	–
O=C(CSc1nc2cc(Cl)ccc2o1)NC1CC1	·	–	·	·	·	·
O=C(N/N=C/c1ccco1)c1cccc(N2Cc3ccccc3C2)c1	–	–	–	75	–	–
CN1C(=O)CC(=O)N(C)c2cc(S(=O)(=O)N(C)Cc3ccccc3)ccc21	·	–	·	·	–	–
O=C(CCC(=O)c1ccc(Oc2ccccc2)cc1)Nc1cccc(Cl)c1	–	–	98.2	–	–	–
O=C(O)c1cc(S(=O)(=O)O)ccc1O	–	–	56	–	–	–
CCOc1ccc(S(=O)(=O)NCCC(=O)Nc2cccc(C(=O)OC)c2)cc1	·	–	·	·	–	–
CC1=Nc2cccc3cccc(c23)N1C	–	–	–	60.5	–	–
O=C(O)c1cc(NS(=O)(=O)c2ccc(F)cc2)cc(NS(=O)(=O)c2ccc(F)cc2)c1	·	–	·	·	·	·
O=C(c1ccc2c(c1)OCO2)[C@@H]1[C@@H]2C(=O)N(C3CCCCC3)C(=O)[C@@H]2C2c3ccccc3C=CN21 (stereo partly drawn)	–	·	–	–	·	·
CC(NC(=O)c1ccc(F)cc1)c1ccc(F)cc1 (stereo not drawn)	–	–	–	–	–	–
COc1cc(/C=N/NC(=O)CSc2n[nH]c(=O)[nH]c2=O)cc(OC)c1O	–	–	–	61	–	–
COc1cc(/C=C2\SC(=O)N(c3ccc(Cl)cc3)C2=O)cc([N+](=O)[O-])c1O	–	·	90	76	·	·
COc1cc(NC(=O)COc2ccccc2)c(OC)cc1NC(C)=O	–	–	95	–	–	–
CN(CC(=O)Nc1c(Cl)cccc1Cl)C(=O)Cn1[nH]c(=O)c2ccccc2c1=O	·	–	·	·	–	–
O=C(CSc1cn(Cc2cccc(F)c2)c2ccccc12)NCc1ccc(F)cc1	–	–	62	–	–	–
CC1(C)OC(C)(C)/C(=C/Nc2ccc(O)cc2)C1=O	–	–	–	57	–	–
O=C(NC(=S)NC12CC3CC(CC(C3)C1)C2)c1ccc(F)cc1	·	–	·	·	·	·
Clc1ccccc1-c1nc2ccccc2[nH]1	·	–	76.9	–	–	–
